High-throughput results as filed in PubChem.
Only some compounds are listed: those with a hit (about 27% of all), similar ones and a draw of the others.
PTK2B oligo ant = antagonists of human Pyk2 oligomerization. Q14289. Q293 cells, Pyk2 FERM NanoBiT luminescence; stronger effect = lower value. z-score (the deposit names both 25 µM and 10 µM). actives 0.83% (n = 99,000);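 active = Z-score of -3 or lower, scaled per plate to the spread of control and sample wells; inactive = z-score above -3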;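 also: negative z-score means lost luminescence so less FERM oligomerization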
CYP2C9 inhib = human CYP2C9 inhibition. inhibition, % at 5 µM. CYP2C9 Supersomes, luciferin-H conversion, luminescence. actives 20% (n = 96,000). AID 777;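 active = blocking of liver enzyme CYP2C9 beyond about 50% at 5 µM, limit read from the data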
Target sequence (P11712 whole entry, looked up): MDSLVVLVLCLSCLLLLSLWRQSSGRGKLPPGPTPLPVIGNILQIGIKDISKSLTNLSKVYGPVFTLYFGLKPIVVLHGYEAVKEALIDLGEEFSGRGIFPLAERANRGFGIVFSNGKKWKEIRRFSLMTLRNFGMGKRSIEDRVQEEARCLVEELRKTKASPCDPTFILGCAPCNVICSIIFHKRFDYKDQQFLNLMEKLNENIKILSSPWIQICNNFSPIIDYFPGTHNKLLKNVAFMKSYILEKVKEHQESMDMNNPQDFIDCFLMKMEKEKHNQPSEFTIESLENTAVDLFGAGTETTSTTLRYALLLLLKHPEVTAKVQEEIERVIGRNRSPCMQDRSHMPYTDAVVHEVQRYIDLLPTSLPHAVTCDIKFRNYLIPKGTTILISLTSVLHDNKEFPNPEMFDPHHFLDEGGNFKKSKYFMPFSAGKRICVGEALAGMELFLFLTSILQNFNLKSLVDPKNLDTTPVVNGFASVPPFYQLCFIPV
Cav3 T inh = human Cav3.2 channel inhibition, primary screen | Cav3.2-expressing cells, Fluo-4 calcium fluorescence FDSS; stronger effect = lower value | B-score at 10 µM | O95180 | AID 449739 | actives 4% (n = 100,000);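 active = single-dose well whose peak fluorescence ratio is a statistical outlier from its plate by either plate-standardised score or position-corrected B-score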
CYP2C9 activ = CYP2C9 (human) activation. P11712. recombinant CYP2C9, luciferin-H conversion, luminescence; stronger effect = higher value; factor 1 = untreated enzyme, 0 = blocked. activation factor at 5 µM. actives 1.4% (n = 96,000);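 active = activation factor of 2 or more for CYP2C9 at a 5 µM dose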
CYP2C19 inh = blocks human cytochrome P450 2C19; P33261; CYP2C19 Supersomes, luciferin-H EGE luminescence, 30 min; inhibition, % at 5 µM; actives 21% (n = 96,000); AID 778;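 active = CYP2C19 inhibition above a set limit at 5 µM in the primary screen, cut at about 50% in these data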
CYP2C19 act = activators of human cytochrome P450 2C19; 96,000 tested, under 10 active; activation factor at 5 µM; recombinant CYP2C19, luciferin-H EGE luminescence; stronger effect = higher value; 0 = fully inhibited enzyme, 1 = untreated enzyme; AID 1025; P33261;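 active = activation factor of at least 2 at 5 µM in the primary screen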
Numbers stand for hits; . = inactive; / = no result given.

SMILES	PTK2B oligo ant	CYP2C9 inhib	Cav3 T inh	CYP2C9 activ	CYP2C19 inh	CYP2C19 act
Cc1ccc(OCc2nc(-c3ccc(Cl)cc3)n[nH]2)cc1	.	94.1	.	.	95.4	.
CS/C(=N\S(=O)(=O)c1cccs1)NC(=O)CSc1nc2ccccc2s1	.	100	.	.	80	.
CCC(C)(C(=O)NC1CCCCC1)N(Cc1ccco1)C(=O)c1ccccn1 (stereo not drawn)	.	.	.	.	.	.
COc1ccc(-c2noc(CCC(=O)NCCN3CCN(c4ccccc4F)CC3)n2)cc1	.	69	.	.	.	.
COc1ccc(OC/C(O)=C(\C#N)c2nc3ccccc3[nH]2)cc1	.	.	/	.	.	.
Cc1sc2ncnc(OCC(=O)N3CCN(S(=O)(=O)c4ccc(Cl)cc4)CC3)c2c1C	.	83	.	.	75	.
CCCCCOC(=O)C1=C(C)NC(=O)NC1c1ccccc1OCC (stereo not drawn)	.	.	-5.67	.	.	.
COCCN(C(=O)C1CC1)c1nnc(-c2cccc(C)c2)s1	.	80	.	.	72	.
Cn1c(=O)cc(SCC(=O)Nc2ccc3c(c2)OCO3)c2ccccc21	.	.	.	.	.	.
COc1ccccc1-c1nnc(SCC(=O)c2ccc(C3CCCCC3)cc2)n1Cc1ccco1	.	86	-4.7	.	80	.
CCn1c2ccc(CC(=O)O)cc2c2cc(CC(=O)O)ccc21	.	.	.	.	.	.
CCOC(=O)N1CCN(C(=O)CSc2ccccc2)CC1	.	.	.	.	.	.
Cn1c(NCc2c[nH]c3ccccc23)nc2ccccc21	.	.	.	.	69	.
CCn1c(SCc2nc(-c3ccc(OC)c(OC)c3)no2)nnc1-c1cccs1	.	.	.	.	.	.
COc1cc([N+](=O)[O-])ccc1NC(=O)CCCOc1ccc(C)cc1	.	.	.	.	.	.
O=C(Cn1c(NCCCO)nc2ccccc21)c1cccs1	/	/	.	/	/	/
Cc1ccc(S(=O)(=O)C(C#N)c2nc3ccccc3nc2N2CCCC2)cc1 (stereo not drawn)	.	55	.	.	87	.
Cc1csc(NC(=O)COc2ccc3c(C)cc(=O)oc3c2)n1	.	.	.	.	.	.
COc1ccc(-n2c3nc4ccccc4nc3c3c(=N)oc(C)nc32)cc1	.	/	/	/	/	/
Cc1c(C(=O)Nc2ccccc2-c2ccccc2)cccc1[N+](=O)[O-]	.	.	.	.	80	.
CN(C)S(=O)(=O)Nc1ccc2c(c1)Cc1ccccc1-2	.	94.2	.	.	.	.
CN1C(=O)C(O)(C2COC(C)(C)CC2=O)c2ccccc21 (stereo not drawn)	.	.	.	.	.	.
CCN(CC)CCCN1C=C2C(=O)C(C)(OC(=O)C3CCCC3)C(=O)C=C2C=C1c1ccsc1 (stereo not drawn)	/	/	.	/	/	/
CNC(=O)CSc1nnnn1-c1ccc2c(c1)OCCO2	.	/	.	/	/	/
Cc1nn(Cc2ccccc2Cl)c(C)c1NC(=O)C1C2CCC(O2)C1C(=O)O (stereo not drawn)	.	.	.	.	94.1	.
SMILES	PTK2B oligo ant	CYP2C9 inhib	Cav3 T inh	CYP2C9 activ	CYP2C19 inh	CYP2C19 act
CCOP(=O)(c1ccc(N(C)C)cc1)C(O)c1ccc(Cl)cc1 (stereo not drawn)	.	.	.	.	79.6	.
COc1ccc(-n2nc3cc(C)c(NC(=O)CC(C)C)cc3n2)cc1	/	.	.	.	.	.
O=C(Nc1nnc(-c2cccs2)o1)c1cccc(Oc2ccccc2)c1	/	.	-8.3	.	.	.
O=C(Cn1cc(C(=O)C2CC2)c2ccccc21)NC1CCCC1	.	.	.	.	.	.
N#CC1=C(SCC(=O)c2ccc(Cl)cc2)NC2=C(C(=O)CCC2)C1c1ccco1 (stereo not drawn)	.	97	.	.	99	.
Cc1cccc(C)c1NC(=O)Cn1c(=O)n(CCCC(=O)NCc2ccco2)c(=O)c2sccc21	.	78	.	.	.	.
COc1ccc(CCn2c(C)cc(C(=O)CSc3nnnn3-c3ccccc3)c2C)cc1	.	.	.	2.4	.	.
CCOC(=O)c1c(C)n(C)c2ccc(OC)c(NC(=O)c3cccs3)c12	.	.	.	.	.	.
COc1ccc(CNc2cc([N+](=O)[O-])ccc2OC)cc1	.	74.7	.	.	52.4	.
COC(=O)c1ccc(N(C(=O)CNC(=O)c2ccco2)C(C(=O)NC2CCCC2)c2ccco2)cc1 (stereo not drawn)	.	/	.	/	/	/
Cn1c(=O)[nH]c(=O)c2c1nc(N1CCN(c3cccc(Cl)c3)CC1)n2CCCc1ccccc1	/	.	.	.	.	.
